# Measured values taken from PubChem BioAssay AID2673 (National Center for Advancing Translational Sciences (NCATS), 2010).
# Results filed as inconclusive are left out. Where a call stands in place of a potency, no number is given. Calls of active or inactive are those of the source. Calls come from the whole dose curve; as a rule, active = well fitted activation curve with a large enough effect; inconclusive = small, poorly fitted or top-dose-only effect; inactive = no such curve, though single readings can be large or run the other way.
# Experiment: qHTS Multiplex Assay to Identify Dual Action Probes in a Cell Model of Huntington: Cytoprotection confirmation (ATP)
# Conditions: PC12 HttQ103 induced, ATP luminescence 40 h; series mostly up to 46.1 µM
# Outline: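 PC12 cells expressing ecdysone-inducible HTT exon 1 (Q103)-GFP, induced with 100 nM tebufenozide and exposed to compounds; cytoprotection read as cellular ATP by ATPlite luminescence.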
row,Compound,Potency
1,O=C(Nc1ccc(Cl)cc1C(F)(F)F)C(Sc1cccc[n+]1[O-])c1ccccc1 (stereo not given),inactive
2,Cc1noc(C)c1COC(=O)Cc1ccc(Cl)cc1,inactive
3,Cn1nnnc1Sc1ncnc2scc(-c3cccs3)c12,10 µM (active)
4,CCc1nc(SCC(=O)Nc2nc3c(s2)CCCC3)c2ccccc2n1,inactive
5,COc1ccccc1-c1csc2ncnc(Sc3nnnn3C)c12,inactive
